From PubChem
HCV inhibitor – HCV inhibition. Potency, µM (series often up to 41.8 µM), for the others: top-dose activity change, negative = inhibition, usual class: inhibitors. actives 3.4% (n = 340,000). AID 651820. Huh7.5.1 HCVcc-Cre infection, luciferase reporter, 44 h; further: potency means the concentration at half of the fitted maximal effect; on the % scale 0 is the no-effect control and ±100 the full control effect
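Cells (1,000/well) were plated 4 h before compound, then infected with HCVcc-Cre virus (~0.5 moi). After 44 h further culture, infection was read as luciferase luminescence following a 15 min substrate incubation at room temperature.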
HCMV antiviral – inhibitors of human cytomegalovirus; HFF cells, HCMV-luciferase reporter, 72 h; hits give low values; activity change, negative = inhibition, % at 57.5 µM; actives 4.5% (n = 410,000); AID 1259415; in the data active means activity change below about -60%; inconclusive means no clear call, values can overlap the other calls; inactive means above about -39%; further: on the % scale 0 is the no-effect control and ±100 the full control effect
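Two compound doses tested in HFFs infected with HCMV-luciferase, MOI 1 PFU/cell, 72 h at 37C. Lysate luminescence read with OneGlo; data normalized against buffer-only and 10uM Salinomycin inhibitor controls.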
Lassa entry inh – inhibitors of Lassa virus binding or cell entry | Lassa virus pseudotype entry inhibition, cell reporter | Potency, µM (top dose mostly 37.9 µM), without a hit: at the top dose activity change, negative = inhibition, usual class: inhibitors | actives 1.2% (n = 300,000); calls by dose curve; tested in HEK293 cells; further: potency means the concentration at half of the fitted maximal effect; on the % scale 0 is the no-effect control and ±100 the full control effect; nearly all actives have a fitted effect of over 50% in size
FMDV antiviral – blocks foot and mouth disease virus; Potency, µM (titrated, usually from 57.9 µM), without a hit: at the highest dose activity change, negative = inhibition, most hits filed as inhibitors; FMDV antiviral cell-based qHTS; actives 1.2% (n = 410,000); calls by dose curve; tested in HEK293T cells; further: read-out not given here; potency means the concentration at half of the fitted maximal effect; on the % scale 0 is the no-effect control and ±100 the full control effect; nearly all actives have a fitted effect of over 45% in size
Marburg entry inh – inhibitors of Marburg virus binding or cell entry. Marburg virus pseudotyped entry inhibition, cell reporter. actives 1.8% (n = 300,000). Potency, µM (titrated, usually from 37.8 µM), without a hit: at the top dose activity change, negative = inhibition, hits mostly inhibitors. AID 540276; calls by dose curve; tested in HEK293 cells; further: potency means the concentration at half of the fitted maximal effect; on the % scale 0 is the no-effect control and ±100 the full control effect
HCV confirm – confirmation of hepatitis C virus inhibitors; shares compounds with HCV inhibitor; Potency, µM (highest dose often 41.8 µM), for inactives: top-dose activity, negative = inhibition, hits mostly inhibitors; HCVcc-Cre infectious virus cell assay, luciferase, inhibition; AID 720575; actives 78% (n = 640); further: potency means the concentration at half of the fitted maximal effect; nearly all actives have a fitted effect of over 80% in size
HCV host tox – host cell cytotoxicity counter-screen for HCV inhibitors | shares compounds with HCV inhibitor | HCV host cell line cytotoxicity counterscreen | Potency, µM (doses to about 41.8 µM), for the others: at the highest dose activity change, negative = cytotoxicity, most hits filed as inhibitors | actives 22% (n = 640) | AID 720576;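 further: potency means the concentration at half of the fitted maximal effect; 44 h compound exposure; on the % scale 0 is the no-effect control and ±100 the full control effect; nearly all actives have a fitted effect of over 55% in size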
Numbers without * were called inactive; ? = inconclusive; / = no result shown; [ ] = remark or other dose. Only some compounds are listed: those with a hit (about 7.9% of all), similar ones and a draw of the others. Unless noted, the call rests on the fitted dose curve; in most records, active means well fitted curve in the direction sought with a large enough effect; inconclusive means small, poorly fitted or top-dose-only effect, or another doubt; inactive means no such curve, though single readings can be large; an effect the other way counts as inactive or inconclusive.

SMILES	HCV inhibitor	HCMV antiviral	Lassa entry inh	FMDV antiviral	Marburg entry inh	HCV confirm	HCV host tox
COc1cccc(OC)c1OCCCOc1c(OC)cccc1OC	-10.0%	9.5	0.6%	-18.4%	-13.5%[46.1 µM]	/	/
S=C(S)N1CCCC1	?	-35.6	?	-17.2%	?	25µM*	28µM*
CCN(CC)S(=O)(=O)c1ccc(OC)c(NC(=O)CSc2cc(Cl)ccc2Cl)c1	?	?	?	-3.1%	?	22.3µM*	22.2%
COc1ccc(/C=C/C(=O)NNC(=O)c2ccncc2)c(OC)c1	14.0%	?	/	5.3%	/	/	/
Cn1c(=O)c2c(nc(SCC(=O)NCc3ccc4c(c3)OCO4)n2Cc2ccccc2)n(C)c1=O	2.3%	-17.7	7.4%	0.0%	-11.6%	?	13.0%
O=C1/C(=C/c2cccnc2)Oc2cc(OS(=O)(=O)c3ccccc3)ccc21	?	/	-13.5%	?	?	/	/
Cc1[nH]n(-c2nc(-c3ccc(Cl)cc3)cs2)c(=O)c1N=Nc1ccc(O)cc1	1.78µM*	-33.8	11.2µM*	7.94µM*	?	14.1µM*	-98.7%
O=C(NCc1ccccc1)c1cc[n+]([O-])cc1	-1.5%	-19.2	/	17.0%	/	/	/
CN(C)c1cccc(NC2=CC(=[N+]3CCOCC3)CC(C)(C)C2)c1	7.9%	47.5	-26.2%	3.7%	-12.5%	/	/
COc1cccc(C(=O)Nc2ccc3nc(N4CCOCC4)cc(C)c3c2)c1	?	-9.2	/	-8.9%	/	2.8µM*	16.9%
CCc1ccc(NC(=O)CSc2nc3n[nH]c(C)c3c(=N)n2-c2cccc(OC)c2)cc1	7.08µM*	-38.3	?	-9.8%	?	14.1µM*	20.3%
COCCCNCCOCCOc1ccccc1-c1ccccc1	7.94µM*	-35.8	?	12.3%	?	?	?
Cc1cc(C)n2nc(C(=O)NCC3Cc4cccc(-c5ccc(S(C)(=O)=O)cc5)c4O3)cc2n1 (stereo unspecified)	/	/	/	34.4%	/	/	/
COC(=O)CSc1nnc(NC(=O)c2ccc3c(c2)OCO3)s1	17.3%	88.3	/	-10.0%	/	/	/
c1ccc2c(NCC3CCCO3)nc(N3CCOCC3)nc2c1 (stereo unspecified)	2.9%	-6.7	/	-20.9%	/	/	/
COc1cc(NC(=O)c2ccc(COc3ccccc3Br)o2)cc(OC)c1OC	5.01µM*	20.3	?	-23.7%	-18.9%	11.2µM*	0.7%
CC(C)(C)OC(=O)CNC(=O)c1[nH]cnc1C(=O)N[C@@H](Cc1ccccc1)C(=O)OC(C)(C)C	-12.5%	9.7	/	?	/	/	/
O=C(COC(=O)c1cc[n+]([O-])cc1)Nc1c(Cl)cccc1C(F)(F)F	9.3%	-28.8	-1.4%[46.1 µM]	-7.3%	28.1%	/	/
CCOc1ccc(NC(=O)CN(C)Cc2cc(=O)n3c(-c4ccccc4)csc3n2)cc1OCC	6.31µM*	15.4	-2.6%	-18.3%	1.5%[46.1 µM]	?	25.5%
COc1ccc(CNC(=O)c2[nH]c(C(F)(F)F)nc2-c2ccccc2)cc1OC	/	-2.2	/	-9.9%	/	/	/
COc1cc(OC)c(NC(=O)C(=O)CC(=O)c2ccc(C)cc2C)cc1Cl	3.55µM*	10.5	8.2µM*	-10.7%	?	14.1µM*	-14.3%
Cn1c(=O)c2c(nc(SCC(=O)NCc3ccc4c(c3)OCO4)n2Cc2ccc(F)cc2)n(C)c1=O	?	-35.6	-24.3%	-22.9%	-12.5%	14.1µM*	25.8%
COc1ccc(CNc2cccc3[nH]c(C(F)(F)F)nc23)cc1OC	5.62µM*	1.5	/	-24.3%	/	22.3µM*	3.5%
C=CCNCCOCCOc1ccccc1-c1ccccc1	-10.9%	?	/	-7.5%	/	/	/
COC(=O)c1c(OCc2ccccn2)cc(=O)n2c1CCN(Cc1ccc3nsnc3c1)CC2	/	/	/	-4.9%	/	/	/
